# Lassa entry inh: Lassa virus entry inhibition. Potency, µM (series often up to 37.9 µM), actives largely listed as inhibitors. hit rate 1.2% among 300,000. Lassa virus pseudotype entry inhibition, cell reporter; calls by dose curve; tested in HEK293 cells; also: nearly all actives have a fitted effect of over 50% in size
# Marburg entry inh: blocks Marburg virus binding to or entry into cells. Marburg virus pseudotyped entry inhibition, cell reporter. AID 540276. Potency, µM (doses to about 37.8 µM), usual class: inhibitors. hit rate 1.8% among 300,000; calls by dose curve; tested in HEK293 cells
# VACV mCherry inh: vaccinia inhibition (mCherry reporter); Vaccinia virus mCherry reporter infection, fluorescence; Potency, µM (highest dose often 36.5 µM), hits mostly inhibitors; hit rate 0.63% among 310,000; calls by dose curve; tested in A549 cells; also: nearly all actives have a fitted effect of over 35% in size
# HCV inhibitor: HCV inhibition | hit rate 3.4% among 340,000 | Potency, µM (highest dose often 41.8 µM), hits mostly inhibitors | Huh7.5.1 HCVcc-Cre infection, luciferase reporter, 44 h; active = well fitted inhibition curve with a large enough effect; inconclusive = small, poorly fitted or top-dose-only effect, or another doubt; inactive = no such curve, though single readings can be large or run the other way
#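 Infectious HCVcc-Cre (~0.5 moi) was added to cells just after compound, with cells seeded 4 h earlier at 1,000 per well. Luciferase activity after 44 h culture reported infection; substrate was incubated 15 min at room temperature before reading.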
# FMDV antiviral: foot and mouth disease virus antiviral activity | FMDV antiviral cell-based qHTS | Potency, µM (doses to about 57.9 µM), actives largely listed as inhibitors | hit rate 1.2% among 410,000 | AID 1159524; calls by dose curve; tested in HEK293T cells; also: read-out not given here; nearly all actives have a fitted effect of over 45% in size
# Vaccinia Venus: inhibitors of vaccinia virus (Venus reporter); Vaccinia virus Venus reporter expression, fluorescence; Potency, µM (series often up to 36.5 µM), actives largely listed as inhibitors; hit rate 0.46% among 330,000; AID 720580; calls by dose curve; tested in A549 cells; also: nearly all actives have a fitted effect of over 30% in size
# Hits are given with their value; – = inactive; ? = inconclusive; · = no result given; ! = a repeat was not active; [ ] = dose if it differs, or a comment. Shown are actives, neighbours in structure and some others; about 5.3% of the full set was active somewhere.
SMILES,Lassa entry inh,Marburg entry inh,VACV mCherry inh,HCV inhibitor,FMDV antiviral,Vaccinia Venus
COc1cc(/C=N/NC(=O)CCn2nnc3ccccc32)ccc1O,–,–,–,–,–,–
CCCC(=O)Nc1ccc(-c2nc3cc(C)ccc3o2)cc1,?,–,–,11µM,–,–
CCc1cccc2c(C(=O)CSc3nnc(C4CC4)o3)c[nH]c12,·,·,·,5.6µM,–,·
CSc1ccc2c(c1)N(CCC1CCCCN1C)c1ccccc1S2 (configuration not stated),5.17µM,10.3µM,–,?,–,?
CN1CCN(c2ccc(NC(=O)c3ccc(-c4ccc(Br)cc4)o3)cc2)CC1,?,?,?,10µM,–,–
O=C(NCCN1CCOCC1)c1cnn(-c2nccc(-c3cc4ccccc4o3)n2)c1C1CC1,·,·,–,·,–,–
CN(C)CCCN(C(=O)CCc1ccccc1)c1nc2ccc(Br)cc2s1,?,?,?,–,25µM,?
COc1ccc(NC(=O)[C@@H]2CC=C[C@@H]3CCN(Cc4ccc(Cl)c(Cl)c4)C(=O)[C@@H]32)cc1,·,·,–,0.562µM,–,?
CCCNC(=O)NCCC12CC3CC(CC(C3)C1)C2,2.5µM,–,–,–,–,–
O=C(Nc1ccc(-c2cn3ccsc3n2)cc1)c1ccc(F)c(S(=O)(=O)N2CCOCC2)c1,–,–,·,5.6µM,?,·
Cc1c(C(=O)NCC(C)(C)N2CCOCC2)cnn1-c1ncc2c(n1)-c1ccccc1CCC2,·,·,–,·,–,–
COc1cccc(Cn2c(SCC(=O)N3CCN(c4ccc(F)cc4)CC3)nc3ccccc32)c1,·,–,–,·,–,?
CC(=O)C(=Cc1ccc(-c2ccccc2)cc1)C(=O)c1ccccc1,·,·,–,·,22.4µM,–
Cc1cccc(N2C(=O)NC(=O)/C(=C\C=C\c3ccco3)C2=O)c1,·,·,·,?,7.1µM,·
OC1(c2ccc(OC(F)F)cc2)CSC(=Nc2cccnc2)N1C1CC1 (configuration not stated),?,3.55µM,–,31.6µM,?,?
COc1cc(/C=N\NC(=O)CNC(=O)C2COc3ccccc3O2)ccc1O (configuration not stated),–,–,–,–,–,–
Cc1ccc(C(=O)Nc2sc3c(c2C(=O)O)CCCCC3)o1,7.9µM,6.3µM,?,–,–,?
CC(C)CN(C)c1ccc(/C=C2\C=Cc3ccccc32)cc1,·,·,–,·,·,–
COc1ccc(O)c(/C=N/NC(=O)c2ccc(N3CCCC3=O)cc2)c1,?,?,2.8µM,11µM,–,?
CC(C)NS(=O)(=O)c1ccc(OCC(=O)N2CCN(c3ccccc3)CC2)cc1,–,–,–,–,–,–
CCCCOc1cccc(C(=O)Nc2ccccc2N2CCCC2)c1,–,–,–,13µM,–,–
COc1ccc(CN2CCOc3c(cc(-c4ccc(OC)nn4)cc3OC)C2)c(O)c1,·,·,–,·,–,–
COc1ccccc1-c1sc2cc3c(cc2c1-c1ccc(OCCN2CCCCC2)cc1)OCO3,·,·,28µM,?,?,11µM
Cc1cc(/C=N/NC(=O)c2ccncc2)c(C)n1-c1ccccc1,–,–,–,?,–,–
CCOc1cccc2sc(=NC(=O)CCS(=O)(=O)c3ccccc3)n(CC)c12,·,·,·,11µM,?,·
SMILES,Lassa entry inh,Marburg entry inh,VACV mCherry inh,HCV inhibitor,FMDV antiviral,Vaccinia Venus
Cc1ccc2c(c1)NC(=O)CC(c1ccccc1)=N2,–,–,–,3.2µM,–,–
CCCNC(=O)OCCC12CC3CC(CC(C3)C1)C2,?,?,–,–,–,–
O=C(N/N=C/c1sc(N2CCOCC2)nc1-c1ccccc1)c1ccccc1Cl,?,–,–,8.9µM,–,–
CCCCc1ccc(-n2nc3cc(Cl)c(NC(=O)c4ccc(OC)cc4)cc3n2)cc1,–,–,–,·,–,–
CC1COc2ccccc2N1C(=O)c1ccccc1Cl (configuration not stated),–,–,–,–,–,–
CC(=O)N[C@@H](C=O)[C@@H](O)[C@H](O)[C@H](O)CO,·,·,–,·,–,–
COc1ccc(-n2c(SCC(=O)Nc3ccc(C(N)=O)cc3)nc3c([nH]c4ccccc43)c2=O)cc1OC,·,·,·,11µM,–,·
CCCCNc1nc(N)nc(-c2cc(Cl)ccc2O)n1,?,?,?,?,–,20µM
CC(/C=N/NC(=O)c1cc(-c2ccncc2)nc2ccccc12)=C\c1ccco1,–,2.9µM,?,·,–,?
CCOc1ccc(CCN2C(=O)C(=O)N([C@@H](CC(C)C)CN3CCC[C@H]3CN3C(=O)C(=O)NC[C@@H]3Cc3ccccc3)C[C@@H]2Cc2ccccc2)cc1,·,·,?,·,?,–
COc1ccc(NC(=O)c2cc3c(s2)-c2c(C)cccc2OC3)cc1Cl,·,?,?,·,–,?

# Screens (PubChem)
